What follows are molecules tested on T1, p38-beta. Conditions: concentration: 1 μM, replicates: in singlicate; n = 1.
T1 construct: gene MAPK11
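Further: KINOMEscan kinase panel screen.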

Compound	%Inh [%]
Cc1ccc(-c2nc(Nc3ccncc3)c3ccccc3n2)s1 [GSK189015]	0
CNc1nc(-c2ccc3c(N)n[nH]c3c2)cc(N2C[C@@H](C(=O)NC3CCCCC3)OC[C@H]2C)n1 [GSK2375584]	0
Cn1cnc2c(N)ncnc21 [SKF-97623]	0
Fc1ccc(-c2nc[nH]c2-c2ccncc2)cc1 [SB-217360]	21
COc1cccc(NC(=O)Nc2ccc(C)c(-c3ccc(C(=O)Nc4ccncc4)cc3)c2)c1 [GSK1398474]	0
Nc1ncnc2occ(-c3ccc4c(c3)CCN4C(=O)Cc3cc(F)ccc3F)c12 [GSK2645446]	0
COc1ccc(CSc2nnc(-c3ccc4nccn4c3)o2)cc1C(F)(F)F	21
Cc1cccc2c(-c3ccncn3)c(-c3ccc(F)cc3)nn12 [GW515532]	1
Cc1ccccc1-c1cc(-c2c[nH]nc2-c2ccccn2)ccn1 [GW680061]	0
CCCCc1nn2ncccc2c1-c1ccnc(NC2CC2)n1 [GW684374]	0
CCn1c(-c2ccccc2)nc2cnccc21 [SB-733416]	0
Cn1cncc1-c1cc2c(Nc3ccc(OCc4ccccc4)cc3)ncnc2cn1 [GW281179]	0
Cc1c(Cn2c3ccccc3n3c(=O)cc(N4CCOCC4)nc23)cccc1C(F)(F)F [GSK2306394]	0
CS(=O)(=O)CCNCc1nc(-c2ccc3ncnc(Nc4ccc(OCc5ccccc5)c(Cl)c4)c3c2)cs1.Cl [GW582764]	0
COC(=O)C(NC(=O)NC1CCN(c2ccnc(Nc3ccc(F)cc3)n2)C1)c1ccccc1 (stereo not shown) [GSK1379712]	0
Cc1ccc(NC(=O)Nc2ccc(Cl)c(C(F)(F)F)c2)cc1-c1ccc(C(=O)Nc2ccncc2)cc1 [GSK1398470]	96.2
COc1ccc(-c2coc3ccc(-c4nnc(C)o4)cc23)cc1	14
COC(=O)c1cccc(NC(=O)NC2CCN(c3ccnc(Nc4ccc(OC)cc4)n3)C2)c1 (stereo not shown) [GSK1379746]	0
CC(=O)c1c(C)c2cnc(Nc3ccn(C)n3)nc2n(C2CCCC2)c1=O	0

Compound	%Inh [%]
CC(=O)c1c(C)c2cnc(Nc3ccc(N4CCNCC4)cn3)nc2n(C2CCCC2)c1=O	0
CNC(=O)c1ccc(C)c(-n2c(C)cc(OCc3ccc(F)cc3F)c(Br)c2=O)c1	94.5
FC(F)(F)c1ccccc1-c1cc(-c2c[nH]nc2-c2ccccn2)ccn1 [GW679396]	18
CCn1c(-c2c(N)noc2C)nc2cnccc21 [SB-737856]	0
Fc1ccc(-c2nn3cccc(F)c3c2-c2ccncc2)cc1 [GW475620]	16
CS(=O)(=O)Cc1ccc(Nc2nccc(-c3c(-c4cccc(NC(=O)C5CCCCC5)c4)nn4ncccc34)n2)cc1 [GSK350559]	6
CC(C)c1cc(-c2ccc3c(N)n[nH]c3c2)nc(N)n1 [GSK2250882]	0
Nc1cccc(-c2ccc3c(N)n[nH]c3c2)n1 [GSK2192730]	0
COc1nccc(-c2c(-c3ccc(F)cc3)ncn2CCCN2CCOCC2)n1 [SB-282852]	62
Cc1ccc(NC(=O)Nc2ccccc2)cc1-c1ccc(C(=O)Nc2ccncc2)cc1 [GSK1398471]	0
O=C(Nc1n[nH]c2nc(-c3cccs3)c(Br)cc12)C1CC1 [SB-735297]	2
O=C(Nc1n[nH]c2nc(-c3cccs3)c(Br)cc12)C1CCCC1 [SB-743341]	24
O=c1cc(N2CCOCC2)nc2n(Cc3ccccc3F)ccn12 [GSK2297428]	0
Cl.Cl.Cl.N#Cc1ccc(CCNc2nccc(-c3cccc(CN4CCNCC4)c3)n2)cc1 [GSK2137462]	0
CSc1ccc(-c2nc3n(c2-c2ccncc2)CCC3)cc1 [SKF-105561]	7
Cc1ccc(NC(=O)Nc2ccccc2F)cc1-c1ccc(C(=O)Nc2ccncc2)cc1 [GSK1398477]	12
CCc1ccc(-c2ccc3c(c2)-c2n[nH]cc2S(=O)(=O)N3C)cc1	0
COc1ccc(Nc2nccc(N3CCC(NC(=O)c4cc5ccccc5s4)C3)n2)cc1 (stereo not shown) [GSK1379738]	0

Source: paper PMC5540273 (PLoS ONE, 2017)
